# Assay results: the supplement of paper PMC11006884
# About 6,500 targets were measured; listed, in parts, are those with a hit and a random draw of the rest. About 2% of all pairs of compound and target were hits. Values without a mark were called inactive.
# Compound: COC(=O)C#Cc1ccccc1 [methyl 3-phenylpropiolate]
# Assay: log2 ratio of iodoacetamide-alkyne labeling of the cysteine site, DMSO over compound (competition); higher = stronger covalent engagement of the cysteine by the compound, active = 1 or more
# Conditions: 500 µM; treatment time 1 h; system: HEK293T cell lysate
# Procedure, shortened: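 Three replicates, each with duplicate channels, were prepared from HEK293T lysate (2 mg/mL) treated with vehicle or electrophile at 500 µM for 1 h at ambient temperature. Iodoacetamide alkyne was then applied for 1 h, and samples were clicked to sCIP-TMT reagents, pooled, trypsin-digested overnight at 37 °C, enriched on streptavidin, acid-eluted and analysed on Orbitrap Eclipse LC-MS/MS with FAIMS, with FragPipe quantification. The log2 competition ratio per cysteine is the mean control-channel divided by the mean compound-channel reporter intensity. Cysteines quantified in only one replicate were left out.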
# Sequence of UniProt P35611 (P35611 whole entry, looked up): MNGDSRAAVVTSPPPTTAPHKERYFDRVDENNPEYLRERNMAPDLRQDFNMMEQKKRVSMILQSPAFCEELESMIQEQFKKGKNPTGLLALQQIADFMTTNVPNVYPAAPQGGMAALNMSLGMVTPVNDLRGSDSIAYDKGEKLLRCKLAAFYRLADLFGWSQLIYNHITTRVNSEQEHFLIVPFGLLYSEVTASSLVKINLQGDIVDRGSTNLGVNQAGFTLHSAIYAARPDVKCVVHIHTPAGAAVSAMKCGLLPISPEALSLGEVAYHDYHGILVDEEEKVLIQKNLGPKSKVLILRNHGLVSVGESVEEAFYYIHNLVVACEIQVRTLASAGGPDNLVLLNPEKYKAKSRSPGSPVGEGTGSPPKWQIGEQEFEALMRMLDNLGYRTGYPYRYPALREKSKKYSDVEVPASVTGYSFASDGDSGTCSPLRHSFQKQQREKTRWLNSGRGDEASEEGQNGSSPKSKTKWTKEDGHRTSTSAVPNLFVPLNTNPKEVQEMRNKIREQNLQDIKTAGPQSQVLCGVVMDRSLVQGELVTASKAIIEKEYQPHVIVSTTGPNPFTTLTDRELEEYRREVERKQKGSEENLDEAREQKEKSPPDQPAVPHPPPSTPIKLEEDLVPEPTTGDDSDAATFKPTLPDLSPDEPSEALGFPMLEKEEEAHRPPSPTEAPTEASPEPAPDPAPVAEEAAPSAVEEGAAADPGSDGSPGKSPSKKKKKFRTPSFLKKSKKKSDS
# Sequence of UniProt P50991 (P50991 whole entry, looked up): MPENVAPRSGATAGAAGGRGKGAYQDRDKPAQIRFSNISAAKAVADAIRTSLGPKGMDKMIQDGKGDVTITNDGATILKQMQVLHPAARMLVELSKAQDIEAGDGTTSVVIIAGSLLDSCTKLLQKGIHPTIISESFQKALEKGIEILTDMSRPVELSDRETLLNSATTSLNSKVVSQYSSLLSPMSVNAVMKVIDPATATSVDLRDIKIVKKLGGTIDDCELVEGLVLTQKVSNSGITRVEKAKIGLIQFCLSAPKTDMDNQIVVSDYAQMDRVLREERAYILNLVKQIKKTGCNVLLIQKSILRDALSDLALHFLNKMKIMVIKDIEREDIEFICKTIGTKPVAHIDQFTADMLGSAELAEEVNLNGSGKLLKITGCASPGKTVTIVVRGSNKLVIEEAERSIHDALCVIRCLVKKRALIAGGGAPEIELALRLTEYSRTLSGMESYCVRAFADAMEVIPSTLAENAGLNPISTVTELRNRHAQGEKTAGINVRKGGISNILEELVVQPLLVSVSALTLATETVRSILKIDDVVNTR
# Sequence of UniProt P30154 (P30154 whole entry): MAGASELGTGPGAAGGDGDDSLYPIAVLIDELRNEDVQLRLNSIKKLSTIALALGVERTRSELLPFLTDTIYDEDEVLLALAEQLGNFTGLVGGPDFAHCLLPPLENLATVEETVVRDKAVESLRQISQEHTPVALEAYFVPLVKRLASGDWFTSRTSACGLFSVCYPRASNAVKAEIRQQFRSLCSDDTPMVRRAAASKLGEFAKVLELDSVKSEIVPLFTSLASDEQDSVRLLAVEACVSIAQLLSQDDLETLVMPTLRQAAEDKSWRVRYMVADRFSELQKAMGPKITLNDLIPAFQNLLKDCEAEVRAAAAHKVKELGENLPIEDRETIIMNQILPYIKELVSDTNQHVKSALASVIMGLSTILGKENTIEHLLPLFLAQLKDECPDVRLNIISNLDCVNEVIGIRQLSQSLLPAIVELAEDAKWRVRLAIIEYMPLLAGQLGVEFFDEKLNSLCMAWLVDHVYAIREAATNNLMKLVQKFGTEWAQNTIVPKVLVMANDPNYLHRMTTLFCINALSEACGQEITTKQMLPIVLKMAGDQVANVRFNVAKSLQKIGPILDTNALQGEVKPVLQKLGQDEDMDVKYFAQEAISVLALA
# Sequence of UniProt P31153 (P31153 whole entry, looked up): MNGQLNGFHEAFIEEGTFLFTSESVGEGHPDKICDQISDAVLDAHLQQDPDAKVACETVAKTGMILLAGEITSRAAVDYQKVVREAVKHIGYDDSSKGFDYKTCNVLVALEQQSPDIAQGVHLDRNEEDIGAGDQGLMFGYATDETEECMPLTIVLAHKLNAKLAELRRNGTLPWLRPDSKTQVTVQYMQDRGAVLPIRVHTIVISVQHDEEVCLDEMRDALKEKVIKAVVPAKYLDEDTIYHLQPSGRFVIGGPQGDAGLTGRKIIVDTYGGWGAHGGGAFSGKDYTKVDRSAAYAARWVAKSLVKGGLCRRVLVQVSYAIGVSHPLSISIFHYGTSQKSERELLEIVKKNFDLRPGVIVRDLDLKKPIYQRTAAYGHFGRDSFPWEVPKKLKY
# Sequence of UniProt P34949 (P34949 whole entry, looked up): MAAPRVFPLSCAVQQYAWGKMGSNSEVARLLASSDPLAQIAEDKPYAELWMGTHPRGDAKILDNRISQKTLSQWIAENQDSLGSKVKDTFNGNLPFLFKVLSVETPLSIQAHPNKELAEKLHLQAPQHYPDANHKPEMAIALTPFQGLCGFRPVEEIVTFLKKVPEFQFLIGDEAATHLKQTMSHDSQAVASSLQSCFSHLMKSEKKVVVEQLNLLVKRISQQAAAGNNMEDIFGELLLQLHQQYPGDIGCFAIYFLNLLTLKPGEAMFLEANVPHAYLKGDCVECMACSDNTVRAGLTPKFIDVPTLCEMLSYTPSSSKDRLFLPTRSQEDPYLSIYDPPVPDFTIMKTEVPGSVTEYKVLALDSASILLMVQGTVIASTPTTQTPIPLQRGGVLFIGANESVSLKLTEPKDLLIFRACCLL
# Sequence of UniProt P48643 (P48643 whole entry, looked up): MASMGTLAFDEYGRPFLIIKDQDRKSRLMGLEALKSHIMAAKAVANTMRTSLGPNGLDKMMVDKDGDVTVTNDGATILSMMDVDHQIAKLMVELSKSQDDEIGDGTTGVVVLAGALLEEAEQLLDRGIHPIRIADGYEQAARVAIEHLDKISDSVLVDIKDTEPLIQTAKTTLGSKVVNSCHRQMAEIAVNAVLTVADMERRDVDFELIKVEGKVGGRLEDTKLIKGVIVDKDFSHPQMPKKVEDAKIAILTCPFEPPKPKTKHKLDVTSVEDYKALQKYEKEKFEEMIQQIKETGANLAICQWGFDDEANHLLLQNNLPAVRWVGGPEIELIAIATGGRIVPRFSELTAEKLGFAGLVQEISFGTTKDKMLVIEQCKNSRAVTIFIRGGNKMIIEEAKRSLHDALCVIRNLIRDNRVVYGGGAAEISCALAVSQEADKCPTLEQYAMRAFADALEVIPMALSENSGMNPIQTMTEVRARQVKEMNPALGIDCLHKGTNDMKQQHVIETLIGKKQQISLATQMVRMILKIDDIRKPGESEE
# Sequence of UniProt P00492 (P00492 whole entry, looked up): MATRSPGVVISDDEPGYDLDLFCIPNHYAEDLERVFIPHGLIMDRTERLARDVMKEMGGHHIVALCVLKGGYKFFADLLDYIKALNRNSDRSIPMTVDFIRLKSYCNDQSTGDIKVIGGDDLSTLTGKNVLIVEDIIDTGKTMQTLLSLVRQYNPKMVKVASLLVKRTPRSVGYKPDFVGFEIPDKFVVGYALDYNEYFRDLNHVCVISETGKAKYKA
# Sequence of UniProt P49902 (P49902 whole entry): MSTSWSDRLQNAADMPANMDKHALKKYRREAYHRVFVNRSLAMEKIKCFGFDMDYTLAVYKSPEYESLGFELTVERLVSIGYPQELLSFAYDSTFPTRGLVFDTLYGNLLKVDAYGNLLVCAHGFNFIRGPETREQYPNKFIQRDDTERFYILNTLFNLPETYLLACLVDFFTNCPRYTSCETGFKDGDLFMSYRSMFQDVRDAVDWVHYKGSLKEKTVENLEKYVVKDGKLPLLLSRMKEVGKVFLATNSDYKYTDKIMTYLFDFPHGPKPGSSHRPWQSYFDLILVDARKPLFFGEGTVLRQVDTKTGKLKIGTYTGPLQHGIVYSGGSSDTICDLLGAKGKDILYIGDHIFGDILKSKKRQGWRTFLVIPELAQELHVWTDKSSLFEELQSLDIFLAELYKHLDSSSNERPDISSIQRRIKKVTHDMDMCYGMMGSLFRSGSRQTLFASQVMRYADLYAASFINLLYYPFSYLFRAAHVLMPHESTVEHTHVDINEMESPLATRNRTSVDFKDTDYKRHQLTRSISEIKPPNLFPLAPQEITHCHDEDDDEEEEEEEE
# Sequence of UniProt P09110 (P09110 whole entry, looked up): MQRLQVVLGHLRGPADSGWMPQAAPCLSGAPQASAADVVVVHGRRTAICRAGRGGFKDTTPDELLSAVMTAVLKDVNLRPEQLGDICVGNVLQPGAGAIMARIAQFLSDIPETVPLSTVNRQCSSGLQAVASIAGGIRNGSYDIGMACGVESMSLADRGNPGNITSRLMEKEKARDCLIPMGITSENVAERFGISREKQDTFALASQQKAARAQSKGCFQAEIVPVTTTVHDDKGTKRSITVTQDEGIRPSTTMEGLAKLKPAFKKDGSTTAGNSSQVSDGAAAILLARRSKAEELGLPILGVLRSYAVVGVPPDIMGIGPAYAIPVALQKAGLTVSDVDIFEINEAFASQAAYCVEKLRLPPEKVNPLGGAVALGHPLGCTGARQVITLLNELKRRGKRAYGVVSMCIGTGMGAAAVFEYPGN
# Sequence of UniProt P49585 (P49585 whole entry, looked up): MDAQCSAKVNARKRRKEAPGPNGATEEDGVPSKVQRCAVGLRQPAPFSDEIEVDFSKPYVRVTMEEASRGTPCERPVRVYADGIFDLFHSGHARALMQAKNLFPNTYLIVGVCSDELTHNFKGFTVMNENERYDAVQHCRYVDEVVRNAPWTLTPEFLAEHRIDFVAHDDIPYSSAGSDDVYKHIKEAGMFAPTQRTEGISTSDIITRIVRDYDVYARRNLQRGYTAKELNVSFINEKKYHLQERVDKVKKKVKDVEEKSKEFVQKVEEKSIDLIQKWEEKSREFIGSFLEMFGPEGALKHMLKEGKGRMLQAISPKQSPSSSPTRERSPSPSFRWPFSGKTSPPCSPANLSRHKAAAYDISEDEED
row,Target,log2 ratio of iodoacetamide-alkyne labeling
1,HNRNPA3 C85 (UniProt P51991),0.23
2,FASN C1118 (UniProt P49327),0.203
3,HPRT1 C206 (UniProt P00492),0.0837
4,RPL4 C96 (UniProt P36578),1.24 (active)
5,RRM1 C26 (UniProt P23921),0.0708
6,UniProt P26639_C107,0.12
7,UniProt P26639_C343,0.143
8,TCEA1 C271 (UniProt P23193),-0.116
9,ANXA7 C363 (UniProt P20073),0.0125
10,UniProt P10155_C71,0.136
11,RPL17 C144 (UniProt P18621),0.131
12,LMNB1 C198 (UniProt P20700),0.109
13,MTHFD1 C691 (UniProt P11586),0.242
14,MAT2A C104 (UniProt P31153),0.274
15,ADD1 C253 (UniProt P35611),0.101
16,CCT6A C282 (UniProt P40227),0.13
17,COIL C126 (UniProt P38432),0.729
18,CYC1 C219 (UniProt P08574),0.0599
19,GMPS C631 (UniProt P49915),0.369
20,SCP2 C94 (UniProt P22307),0.136
21,RRM1 C352 (UniProt P23921),0.357
22,ST13 C209 (UniProt P50502),0.272
23,IMPDH2 C95 (UniProt P12268),-0.293
24,SEC24B C562 (UniProt O95487),0.735
25,FXR2 C270 (UniProt P51116),0.306

row,Target,log2 ratio of iodoacetamide-alkyne labeling
1,CCT5 C377 (UniProt P48643),0.18
2,DSP C174 (UniProt P15924),1.06 (active)
3,OAT C306 (UniProt P04181),0.00204
4,CCT4 C252 (UniProt P50991),-0.0169
5,ACAA1 C123 (UniProt P09110),-0.0075
6,UniProt P42677_C77,1.73 (active)
7,PPP2R1B C306 (UniProt P30154),0.0579
8,SLC25A5 C160 (UniProt P05141),0.177
9,UniProt P0DN79_C15,2.27 (active)
10,MAP1B C1814 (UniProt P46821),0.438
11,CTSB C319 (UniProt P07858),0.512
12,FLNA C2107 (UniProt P21333),0.12
13,ASS1 C132 (UniProt P00966),0.124
14,MAP1B C73 (UniProt P46821),0.173
15,FASN C1992 (UniProt P49327),0.0894
16,TAGLN2 C38 (UniProt P37802),-0.0194
17,ADSL C27 (UniProt P30566),0.0306
18,RPS5 C66 (UniProt P46782),2.5 (active)
19,EEF2 C567 (UniProt P13639),0.0358
20,UniProt P41250_C616,-0.119
21,PFKL C170 (UniProt P17858),0.343
22,PPP2R1A C294 (UniProt P30153),0.323
23,RPL14 C42 (UniProt P50914),1.82 (active)
24,RTN3 C34 (UniProt O95197),1.43 (active)
25,OAT C253 (UniProt P04181),0.0787

row,Target,log2 ratio of iodoacetamide-alkyne labeling
1,NT5C2 C181 (UniProt P49902),0.0722
2,CPSF4 C110 (UniProt O95639),-0.138
3,ANXA7 C327 (UniProt P20073),0.191
4,UniProt P14618_C424,-0.246
5,MPI C289 (UniProt P34949),-0.0268
6,UniProt P49459_C88,0.243
7,BSG C242 (UniProt P35613),0.215
8,ANXA7 C285 (UniProt P20073),0.0794
9,CBX5 C133 (UniProt P45973),0.17
10,PARP1 C128 (UniProt P09874),0.229
11,FLNA C478 (UniProt P21333),0.00171
12,RPL4 C208 (UniProt P36578),0.273
13,RPL10 C195 (UniProt P27635),0.694
14,FLNA C1453 (UniProt P21333),0.357
15,HNRNPA3 C196 (UniProt P51991),-0.0216
16,MYH9 C1379 (UniProt P35579),0.164
17,PARP1 C429 (UniProt P09874),0.192
18,UniProt P28482_C254,-0.0158
19,FASN C1127 (UniProt P49327),0.394
20,GALK1 C170 (UniProt P51570),0.0992
21,U2AF1L5 C67 (UniProt P0DN76),0.366
22,PCYT1A C73 (UniProt P49585),0.921
23,TMPO C341 (UniProt P42166),1.77 (active)
24,POLR1A C613 (UniProt O95602),0.472
